These results are taken from PubChem BioAssay (NCI).

Where “and” joins values, the source holds several entries; their conditions need not be identical. Equal values may be shown once. This is part of a sample that, as a whole, favours compounds with a hit. Of some 83,000 tested, about 20% had one in any assay.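 Single-dose data. Exposure time 48 hours. Values below 10 considered active.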 Calls of active or inactive are those of the source.

For the experiment, the system named is MALME-3M melanoma. Nature of the experiment: NCI-60 one-dose screen, 48 h (100 = growth as untreated, 0 = no growth, -100 = all killed). As to conditions: 10 µM unless noted.
As to `COc1ccc2c(c1)c(-c1nc(-c3c[nH]c4c(Cl)nccc34)cs1)cn2C`, the growth is 117% (inactive).
With `C[C@]12CCc3c(ccc4cc(O)ccc34)[C@@H]1C[C@H](O)[C@@H]2O`, the growth was 113% (inactive).
Consider `ON=C1CCCCCCCC1`, for which the growth was 100% (inactive) and 98.6% (inactive).
In the case of `CCCCCCCCCCCCCCCC[N+](C)(C)CCN(Cc1ccc(OC)cc1)c1ncccn1` it was -70.3% (active) and 43.8% (inactive); in that of `Cc1nc2sc(C(=O)Nc3cccc4ncccc34)c(N)c2cc1C(C)O` (stereo not drawn), 74.5% (inactive).
As for `C=C[C@]1(C)C=C2CC[C@@H]3C(C)(C)C(=O)CC[C@@]3(C)[C@@H]2CC1`, the growth was 1.04% (active).
With `CC[C@H](C)[C@H](NC(=O)[C@H](CCCCN)NC(=O)[C@H](CCCCN)NC(=O)[C@@H](NC(=O)[C@@H](NC(=O)[C@@H](N)Cc1cnc[nH]1)[C@@H](C)CC)[C@@H](C)CC)C(=O)N[C@@H](CCCNC(=N)N)C(=O)N[C@H](C(=O)N[C@@H](Cc1c[nH]c2ccccc12)C(=O)N[C@@H](Cc1ccc(O)cc1)C(=O)N[C@@H](CCCNC(=N)N)C(=O)N[C@@H](CCCCN)C(=O)N[C@@H](C)C(=O)N[C@@H](Cc1c[nH]c2ccccc12)C(=O)N[C@@H](Cc1cnc[nH]1)C(=O)N[C@H](C(=O)N[C@@H](CC(C)C)C(=O)NCC(=O)N[C@@H](CCCCN)C(=O)N[C@H](C(N)=O)C(C)C)C(C)C)[C@@H](C)O`, the growth was 4.7% (active).
As to `CC(=O)N1N=C(c2ccc(F)cc2)CC1c1sc(N(C)Cc2ccccc2)nc1Cl` (stereo not drawn), the growth was 102% (inactive).
